# HEK293 tox – HEK 293 cell cytotoxicity; HEK 293 viability, ATP luminescence (CellTiter-Glo), 48-72 h; 6.6% of 94,000 active; Potency, µM (highest dose often 115 µM), for the others: top-dose activity change, negative = cytotoxicity, usual class: inhibitors; further: nearly all actives have a fitted effect of over 60% in size
#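 HEK 293 cells seeded at 250 cells/well were exposed to compound for 48 or 72 hr at 37 degree Celsius. Viability taken as ATP content by CellTiter-Glo luminescence.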
# FLuc inh – blocks purified firefly luciferase enzyme activity; Potency, µM (titrated, usually from 115 µM), hits mostly inhibitors; P08659; purified P. pyralis luciferase, luminescence, biochemical; AID 1347043; 2.5% of 76,000 active; further: nearly all actives have a fitted effect of over 65% in size
#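 Biochemical qHTS: compound (6-point titration) added to 10uM D-luciferin plus 10uM ATP in Tris acetate pH 7.5 buffer with Mg, Tween-20 and BSA, then purified enzyme at 10nM; light output imaged.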
# NPR1 antag – antagonists of human natriuretic peptide receptor Npr1; P16066; HEK293 hNpr1 GloSensor cGMP, ANP-stimulated luminescence; Potency, µM (top dose mostly 46.3 µM), for the others: top-dose activity change, negative = inhibition, usual class: inhibitors; 1.6% of 76,000 active; calls by dose curve; further: nearly all actives have a fitted effect of over 60% in size
# Target sequence (P16066 whole entry, looked up): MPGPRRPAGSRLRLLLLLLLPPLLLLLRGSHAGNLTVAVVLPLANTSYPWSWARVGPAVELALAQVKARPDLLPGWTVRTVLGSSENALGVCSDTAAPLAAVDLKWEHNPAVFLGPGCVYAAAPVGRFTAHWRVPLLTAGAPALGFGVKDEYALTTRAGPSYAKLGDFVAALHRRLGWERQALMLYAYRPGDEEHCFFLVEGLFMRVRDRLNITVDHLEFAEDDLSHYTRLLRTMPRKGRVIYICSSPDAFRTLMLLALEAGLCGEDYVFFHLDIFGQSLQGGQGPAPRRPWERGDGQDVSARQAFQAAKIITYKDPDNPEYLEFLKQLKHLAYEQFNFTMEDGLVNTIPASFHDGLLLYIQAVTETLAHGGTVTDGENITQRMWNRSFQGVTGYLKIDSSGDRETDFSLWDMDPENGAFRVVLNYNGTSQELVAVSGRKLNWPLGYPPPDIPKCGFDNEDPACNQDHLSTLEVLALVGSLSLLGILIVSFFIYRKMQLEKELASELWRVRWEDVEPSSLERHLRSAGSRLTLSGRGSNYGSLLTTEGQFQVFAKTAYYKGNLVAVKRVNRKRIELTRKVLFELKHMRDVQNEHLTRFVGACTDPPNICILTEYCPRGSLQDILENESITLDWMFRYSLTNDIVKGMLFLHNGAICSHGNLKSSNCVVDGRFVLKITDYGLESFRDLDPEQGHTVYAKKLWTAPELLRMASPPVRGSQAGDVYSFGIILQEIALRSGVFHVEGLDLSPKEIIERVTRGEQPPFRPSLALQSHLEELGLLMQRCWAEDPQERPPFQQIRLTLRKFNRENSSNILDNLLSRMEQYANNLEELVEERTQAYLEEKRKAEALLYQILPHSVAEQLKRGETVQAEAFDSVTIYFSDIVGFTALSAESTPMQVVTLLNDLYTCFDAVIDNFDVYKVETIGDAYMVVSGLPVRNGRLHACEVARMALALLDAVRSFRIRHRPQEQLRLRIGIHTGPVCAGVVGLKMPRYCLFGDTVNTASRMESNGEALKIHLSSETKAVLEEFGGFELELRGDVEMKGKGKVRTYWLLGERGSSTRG
#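 Compound pre-incubated 30 min at room temperature on GloSensor-loaded HEK293 cells stably carrying hNpr1 and the pGS-40F cGMP biosensor. Stimulation uses hNppA at 0.1 nM final; luminescence is taken at baseline and 20 min post-agonist.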
# 3T3 cytotox – cytotoxic compounds in NIH 3T3 cells; 4.3% of 94,000 active; NIH 3T3 viability, CellTiter-Glo ATP luminescence, 48-72 h; Potency, µM (top dose mostly 96.7 µM), inactives show at the highest dose activity change, negative = cytotoxicity, most hits filed as inhibitors; further: nearly all actives have a fitted effect of over 55% in size
#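 First NIH 3T3 cells are plated at 400 cells/well; next compound is pinned in; then plates incubate 48 or 72 hr at 37 °C; finally CellTiter-Glo is added and luminescence read after 10 min.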
# An asterisk follows results filed as active; i = inactive; ? = inconclusive; · = no result given; ! = a repeat was not active; [ ] = remark or other dose. Rows were chosen to be rich in hits. Some 11% of all compounds tested hit in one or more screens of this group. Unless noted, the call rests on the fitted dose curve; in most records, active means well fitted curve in the direction sought with a large enough effect; inconclusive means small, poorly fitted or top-dose-only effect, or another doubt; inactive means no such curve, though single readings can be large; an effect the other way counts as inactive or inconclusive. On the % scale 0 is the no-effect control and ±100 the full control effect; potency means the concentration at half of the fitted maximal effect.
SMILES,HEK293 tox,FLuc inh,NPR1 antag,3T3 cytotox
COCc1ccc2c(c1)c(OC(C)(C)C(=O)N1CCN(C)CC1)nn2Cc1ccccc1,?,i,-24.5%[70.6 µM],?
COc1ccc(NC(=O)c2ccc3c(c2)N(C)C2CCCN2C3=O)cc1OC (centres undefined),?,i,0.2%,-28.8%
COc1ccc(N2CC3CCC(C2)N3C(C)=O)cc1,-8.6%[172 µM],·,·,-15.1%[138 µM]
O=C(c1ccccc1OCC1CCCN(CC2=Cc3ccccc3OC2)C1)N1CCCCC1 (centres undefined),?,i,-17.3%,?
Cc1ccc(Cn2cc(-c3ccncc3)cc2C(=O)NCC2CC2)cc1,?,i,1.8%,?
COCCN1Cc2cc(F)ccc2N(CC(O)Cc2ccccc2)CCC1=O (centres undefined),?,·,·,-7.8%
COCCNC(=O)Cc1c[nH]c2ncc(-c3ccc(OC)cc3)cc12,?,?,-4.0%[70.6 µM],22.4µM*
O=C(NCc1cccs1)C1CCCN(Cc2cccc(-c3ccsc3)c2)C1 (centres undefined),39.8µM*,·,·,?
O=C(c1nnn2c1COC(c1ccc(Cl)cc1)C2)N1CCN(C(=O)C2(c3ccccc3)CC2)CC1 (centres undefined),22.4µM*,i,?,28.2µM*
CCN1CCN(C(=O)c2cc(-c3ccc(C)cc3)cn2CC)CC1,?,i,1.2%,?
COc1ccccc1C(=O)N1CCC(N2C(=O)c3c(c(C)nn3-c3ccccc3)C2C)C1 (centres undefined),44.7µM*,·,·,?
COc1cccc(-c2cc3c(=O)n(CCNC(=O)c4ccoc4)ccn3n2)c1,44.7µM*,?,-21.2%,-13.2%
CC(C)C(=O)NC1CCN(c2ccnc3ccnn23)CC1,i,·,·,-9.1%[138 µM]
Cc1ccc(-c2cc(C(=O)NCc3cccc(Cl)c3)c3cnn(C)c3n2)cc1,3.1%,·,·,-23.9%
Clc1ccc(CCNc2ncncn2)c(Cl)c1,39.8µM*,i,?,?
O=c1cc(N2CCOCC2)oc2c(-c3ccc(F)c(Cl)c3)nccc12,-11.6%[172 µM],i,4.2%[70.6 µM],17.8µM*
COc1cccc(-c2cc3c(=O)n(CCNC(=O)c4c(F)cccc4F)ccn3n2)c1,1.4%,7.94µM*,-12.9%,-23.4%
COc1ccc(Nc2cnc3ccc(-c4ccc(OC)c(OC)c4)nn23)cc1,?,17.8µM*,-0.8%[70.6 µM],14.1µM*
CC(C)(C)C(=O)NC1CCN(c2ccc3nnc(C4CC4)n3n2)C1 (centres undefined),-3.2%,·,·,-24.5%
CC1=C[C@@H](CN(C)CCO)[C@H](C(C)C)C[C@H]1Cc1nnc(-c2ccc(C)cc2)o1,89.1µM*,i,-2.2%[70.6 µM],?
Cc1cc(=O)n(CC(=O)Nc2ccc(F)cc2)c(N2CCc3ccccc3C2)n1,39.8µM*,i,-23.4%,39.8µM*
O=C1CCN(Cc2cccc(F)c2)CCCC(c2nc(-c3cccnc3)no2)CCN1 (centres undefined),79.4µM*,i,2.0%,?
O=C1Nc2ccc(-c3cccc(C(F)(F)F)c3)cc2C(=O)N2CCN(C(=O)c3cccs3)C[C@H]12,22.4µM*,i,-21.7%,44.7µM*
Cc1ccc([S+](=O)([O-])N2CCN(c3nccc(Nc4ccccc4F)n3)CC2)cc1,31.6µM*,·,·,?
CCN1C(=O)C2(CCN(C(=O)COC)CC2)c2ccccc21,2.7%,i,-1.1%,-9.2%
SMILES,HEK293 tox,FLuc inh,NPR1 antag,3T3 cytotox
CNC(=O)c1cc(C2CC2)nc2c1c(C1CCN([S+](=O)([O-])c3ccc(C)cc3)C1)nn2C (centres undefined),?,·,·,-25.1%
COc1ccccc1C(=O)N1CCCn2nc(C)c(-c3ccccc3N3CCCC3)c21,56.2µM*,i,-11.0%[70.6 µM],?
CCCn1c(C)cnc1CC1CCN(C(=O)c2ccc(OC)cc2OC)CC1,?,i,-2.5%,-3.5%
CN(C)c1ncc2c(n1)C(C)(C(=O)Nc1ccccc1F)CCC2 (centres undefined),100µM*,i,-11.9%[70.6 µM],?
COC(=O)c1[nH]nc2c1C(c1ccc(OC)c(OC)c1Cl)CC(=O)N2 (centres undefined),-17.3%,i,-1.2%,-16.5%
CC(C)N1C(=O)C2(CCCCC2)C1C(=O)NCCCN1CCCc2ccccc21 (centres undefined),79.4µM*,i,4.3%,?
Cc1nnc2ccc(N3CCCN(C(=O)C(C)C)CC3)nn12,2.8%[172 µM],·,·,-12.4%[138 µM]
CC1=C[C@@H](CN(C)C)[C@H](C(C)C)C[C@H]1Cc1nc2c(C)cccc2[nH]1,100µM*,i,4.3%[70.6 µM],89.1µM*
Cc1noc(C)c1-c1cc2c(cc(C)n2C)c(-c2cccc([S+](C)(=O)[O-])c2)n1,?,i,-17.0%[70.6 µM],14.1µM*
c1ccc(C2=NOC3(CCN(Cc4c[nH]c5ccccc45)CC3)C2)cc1,44.7µM*,·,·,?
O=c1cc(-c2ccccn2)oc2c(NCc3ccc(F)cc3)nccc12,?,i,0.0%[70.6 µM],-19.1%[138 µM]
CN1C(=O)[C@@H]2C[C@@H](CN2Cc2ccc3c(c2)OCO3)Oc2ccccc21,-19.7%[172 µM],i,-17.9%[70.6 µM],-17.4%[138 µM]
CCN1CCN(C(=O)c2cc(-c3ccc(OC)cc3)nc3c2cnn3C)CC1,-11.4%,·,·,-24.2%
CCOC(=O)C1(Cc2ccccc2C)CCCNC1 (centres undefined),0.7%,i,2.1%,-26.1%
CCOc1ccc(C(=O)N2CCC(Cc3nc(-c4cnccn4)no3)CC2)cc1,-26.6%,i,-7.7%,?
O=C(NCC(F)(F)F)c1cc(C2CC2)nc2c1c(C1CCCN1)nn2-c1ccccc1 (centres undefined),?,·,·,22.4µM*
COCc1nncn1C1CCN(S(=O)(=O)c2cccc(Cl)c2)CC1,1.4%,i,-0.5%,-2.4%
c1coc(-c2ccnc3nc(-c4cccs4)nn23)c1,-13.7%,i,6.2%,35.5µM*
CC1=C[C@@H](CNC(=O)C2CC2)[C@H](C(C)C)C[C@H]1Cc1nnc(-c2ccccc2F)o1,63.1µM*,i,-26.7%[70.6 µM],100µM*
O=C1[C@@H]2C[C@@H](CN2C2CCC2)Oc2ccccc2N1Cc1ccc(OC(F)(F)F)cc1,70.8µM*,i,-29.1%[70.6 µM],39.8µM*
N#Cc1cccc(CN2CCOC[C@H]2c2ncc(-c3ccc(F)cc3)[nH]2)c1,63.1µM*,i,0.2%[70.6 µM],?
Cc1ccc(C(=O)N2CCC3(CC2)N=C(c2cccc(Br)c2)NO3)cc1,?,i,?,15.8µM*
Cc1ccc2[nH]c(=O)cc(C(=O)N3CCOC(CCCC(C)C)C3)c2c1 (centres undefined),?,i,-1.4%,-24.1%
COc1ccccc1C(=O)NC1CCCN(Cc2cccc(-c3ccc(C)c(Cl)c3)c2)C1 (centres undefined),39.8µM*,·,·,?
CCn1c2c(c(=O)n1Cc1ccccc1)CCN(C(=O)C(C)C)C2,i,i,3.5%[70.6 µM],?
COc1cccc(C(=O)N2CCN(C(=O)c3nc4cccnc4n(C4CC4)c3=O)CC2)c1,-7.6%,·,·,-8.8%
